# This excerpt belongs to a sample that is enriched for hits.
# TDP1 cell CPT: DT40-hTDP1 cell growth loss with CPT; chicken DT40 Tdp1-/-;hTDP1 cells + 20 nM CPT, ATP luminescence, 48 h; Potency, µM (titrated, usually from 46.2 µM), for the others: at the highest dose activity change, negative = growth inhibition, hits mostly inhibitors; hit rate 12% among 420,000; AID 686979; also: potency is read from the fitted curve at half-maximal effect; nearly all actives have a fitted effect of over 55% in size
#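 Cell growth measured by CellTiter-Glo luminescence after a minimum 48 h, 37 C compound exposure with 20 nM CPT in Tdp1-knockout DT40 cells stably expressing hTDP1, seeded 400/well; qHTS titration format.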
# HT1080-NT tox: kills 2HG-producing HT-1080-NT fibrosarcoma cells; Potency, µM (series often up to 46.1 µM), for the others: at the top dose activity, negative = less viability, usual class: cytotoxic; AID 686970; hit rate 1.6% among 360,000; HT-1080-NT fibrosarcoma viability, CellTiter-Glo ATP luminescence, 48 h;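 also: NT is the 2HG producing partner of a matched IDH1 knockdown line; potency is read from the fitted curve at half-maximal effect; 0% = DMSO-treated cells and -100% = media-only wells without cells; nearly all actives have a fitted effect of over 55% in size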
#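 Viability of the 2HG-overproducing fibrosarcoma line after 48 hours of compound exposure at 37 degrees C was determined by luminescence with CellTiter-Glo, and concentration-effect curves were then fitted and categorized.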
# TDP1 cell noCPT: qHTS for Inhibitors of human tyrosyl-DNA phosphodiesterase 1 (TDP1): qHTS in cells in absence of CPT | Potency, µM (titrated, usually from 46.2 µM), inactives show top-dose activity change, negative = growth inhibition, actives largely listed as inhibitors | hit rate 15% among 420,000 | DT40 Tdp1-/- hTDP1 cells, no CPT, ATP luminescence, 48 h; also: potency is read from the fitted curve at half-maximal effect; nearly all actives have a fitted effect of over 55% in size
#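 Readout: luminescence from CellTiter-Glo after 30 min in the dark at RT. Cells: DT40 Tdp1-/- with stable hTDP1, 400/well. Exposure: compounds alone, ≥48 hr, 37 °C.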
# IL1B secr inh: inhibitors of inflammasome signaling (IL-1 beta secretion). activity change, % at 57.5 µM. THP-1 LPS/ATP IL-1B secretion, AlphaLISA, 16 h; hits give low values. hit rate 4.7% among 360,000; in the data active = activity change below about -50%; inconclusive = mostly about -30% to -49%
#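 Secreted IL-1B measured by AlphaLISA bead assay after 16 h compound exposure of THP-1 cells; compounds (final up to 57.5 uM) added 1 h before LPS (250 ng/mL) and ATP (1.25 mM) stimulation; lower signal means less secretion.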
# HT1080 IDH1KD tx: HT-1080 IDH1 knockdown cell toxicity (counter line); hit rate 2% among 360,000; HT-1080 IDH1 knockdown viability, ATP luminescence, 48 h; Potency, µM (top dose mostly 46.1 µM), inactives show top-dose activity, negative = toxicity, actives largely listed as cytotoxic;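 also: potency is read from the fitted curve at half-maximal effect; 0% = DMSO wells and -100% = cell-free medium wells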
#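 After a 2 h attachment period, IDH1KD HT-1080 cells took pin-transferred compound for 48 h at 37 °C; ATP-based luminescence after 10 min room-temperature reagent incubation reported viability.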
# ALOX12 inh: ALOX12 (human) lipoxygenase inhibition; P18054; purified 12hLO, xylenol orange hydroperoxide absorbance; Potency, µM (highest dose often 108 µM), for the others: top-dose activity change, negative = inhibition, actives largely listed as inhibitors; hit rate 1.1% among 580,000; AID 1671190; also: potency is read from the fitted curve at half-maximal effect
# Target sequence (P18054 whole entry, looked up): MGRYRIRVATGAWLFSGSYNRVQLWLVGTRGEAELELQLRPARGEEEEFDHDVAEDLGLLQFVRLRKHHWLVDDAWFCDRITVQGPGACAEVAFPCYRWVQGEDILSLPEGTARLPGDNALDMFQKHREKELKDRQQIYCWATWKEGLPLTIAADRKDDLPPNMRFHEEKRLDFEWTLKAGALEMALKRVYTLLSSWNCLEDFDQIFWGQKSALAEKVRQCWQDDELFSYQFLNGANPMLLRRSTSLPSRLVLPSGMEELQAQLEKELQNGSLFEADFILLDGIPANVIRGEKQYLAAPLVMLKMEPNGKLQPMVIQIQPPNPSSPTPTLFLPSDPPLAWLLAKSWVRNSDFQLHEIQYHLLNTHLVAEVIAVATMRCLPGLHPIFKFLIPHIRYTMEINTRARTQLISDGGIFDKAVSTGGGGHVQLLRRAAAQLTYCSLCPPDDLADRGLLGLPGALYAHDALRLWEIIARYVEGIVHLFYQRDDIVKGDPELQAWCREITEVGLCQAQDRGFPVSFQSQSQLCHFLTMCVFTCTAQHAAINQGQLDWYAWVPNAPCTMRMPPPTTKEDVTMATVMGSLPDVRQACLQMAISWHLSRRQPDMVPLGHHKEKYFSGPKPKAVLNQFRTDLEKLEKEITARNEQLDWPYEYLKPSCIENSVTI
#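 Purified human 12hLO (150 nM final) in 25 mM Hepes, 0.01% Triton X-100, pH 7.0 was preincubated 15 min at room temperature with compound. Then 40 uM arachidonic acid was added, 30 min. Hydroperoxide was read by Fe-XO absorbance ratio 573/405 nm.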
# * = called active by the depositor; ? = inconclusive; . = no result given; [ ] = another dose, or the depositor's remark. Unless noted, calls follow the shape of the dose curve; as a rule, active = well fitted curve in the direction sought with a large enough effect; inconclusive = small, poorly fitted or top-dose-only effect, or another doubt; inactive = no such curve, though single readings can be large; an effect the other way counts as inactive or inconclusive. Unless noted, % is scaled to controls: 0 for no effect and ±100 for the full control effect.
SMILES,TDP1 cell CPT,HT1080-NT tox,TDP1 cell noCPT,IL1B secr inh,HT1080 IDH1KD tx,ALOX12 inh
COc1ccc(CC(=O)Nc2nc3ccccc3[nH]2)cc1,?,2.1%,?,-3.9,-13.5%,-11.1%
CCOC(=O)c1c(C)[nH]c(C(=O)OCc2csc(CC(=O)Nc3ccccc3C)n2)c1C,16.4µM*,-13.4%,13µM*,1.3,-3.1%,3.7%
CN1CCc2c(C#N)c(NCc3ccccn3)n3cnnc3c2C1,.,.,.,.,.,-24.4%
O=C(c1ccccc1)N(Cc1ccco1)Cc1cccs1,?,.,13µM*,.,.,-12.7%
O=C(CC1(O)C(=O)Nc2ccc(Br)cc21)c1ccc2c(c1)OCO2 (stereo unspecified),25.9µM*,-6.6%,?,48.1,-13.6%,0.0%
CC(C)N(Cc1nc(-c2ccccc2)no1)C(=O)c1ccc([N+](=O)[O-])cc1,4.61µM*,-14.2%,5.17µM*,-11.9,-8.2%,-13.8%
Cc1ccc(OCC(=O)N(Cc2ccco2)Cc2ccc(C)o2)cc1,16.4µM*,.,16.4µM*,.,.,-14.1%
Cc1cc(F)ccc1NC(=O)Cn1cc(S(=O)(=O)NC(C)C)c(S(=O)(=O)NC(C)C)c1,-8.4%,.,-4.0%,.,.,?
CN1CCC[C@H]1CCNC(=O)c1c(-c2ccsc2)sc2ccccc12,-2.3%,-19.6%,1.0%,-20.8,-21.3%,6.7%
COc1cc(OC)cc(C(=O)Oc2cccc3cccnc23)c1,.,.,.,.,.,-2.4%
CSCCC(NC(=O)c1ccco1)C(=O)N1CCCC(C(F)(F)F)C1 (stereo unspecified),-6.6%,-0.6%,?,2.7,-3.7%,47.8%
Cc1ccc(-c2nc(=Nc3ccccc3)sn2-c2ccccc2)cc1,3.55µM*,.,3.16µM*,.,.,.
C(=N\Nc1ccccn1)/c1ccc2c(c1)OCCO2,-4.3%,-12.8%,?,-69.2*,-12.3%,3.3%
O=C(c1ccccc1)c1coc2c1C(=O)c1ccccc1C2=O,?,16.4µM*,?,-27.7,18.4µM*,-3.0%
Cc1cc[n+](CC(=O)c2cccs2)cc1,2.0%,3.9%,-9.0%,-1.6,6.0%,15.7%
CC(C)Cc1ccc(C(C)/C=C2/CCC(CN3CCCCC3)C2=O)cc1 (stereo unspecified),2.91µM*,?,2.91µM*,-106.2*,?,?
COC(=O)c1ccc2c(=O)n(Cc3ccco3)c(SCC(=O)Nc3ccc(C)c(Cl)c3)nc2c1,10.3µM*,-7.4%,20.6µM*,18.4,-5.9%,-7.1%
CC(C)NC(=O)Cc1ccc(N(Cc2ccccc2)C(=O)c2ccco2)cc1,.,.,.,.,.,32.6%
Cc1cc(C)n(S(=O)(=O)c2cc(C(=O)O)c(Cl)cc2Cl)n1,-0.9%,7.8%,?,9.3,13.0%,-22.0%
S=C1SCN(Cc2cccs2)CN1Cc1cccs1,?,-6.1%,23.1µM*,0.0,-8.6%,0.7%
O=C(c1cc(-c2cccs2)nc2ccccc12)N1CCN(c2ccccc2)CC1,?,-16.8%,?,-11.9,?,-15.9%
CCc1c(C)nc2ncnn2c1N1CCC(C(=O)N2CCN(c3ccc(F)cc3)CC2)CC1,16.4µM*,-1.6%,14.6µM*,-12.7,11.0%,-21.3%
CCCc1ccc(S(=O)(=O)N2CCC(n3cnnc3C)CC2)cc1,.,.,.,.,.,1.3%
O=C(N/N=C/c1ccccc1)c1ccc[n+]([O-])c1,.,.,.,.,.,-52.3%
Cc1ccccc1NC(=O)c1sc2nc3c(cc2c1N)CCCC3,?,.,3.26µM*,.,.,?
SMILES,TDP1 cell CPT,HT1080-NT tox,TDP1 cell noCPT,IL1B secr inh,HT1080 IDH1KD tx,ALOX12 inh
COCCn1c(C)cc(C(=O)CSc2nnc(Nc3ccccc3F)s2)c1C,.,.,.,.,.,-13.4%
O=C(CNC(=O)c1ccc2c(c1)OCO2)N/N=C/c1cc(Br)ccc1O,8.2µM*,?,8.2µM*,115.3,11.6µM*,9.2%
Cc1ccc(C2N(C)C(=O)c3ccccc3N2C)cc1 (stereo unspecified),-11.7%,?,20.6µM*,-2.6,?,-25.8%
c1ccc(Nc2ncnc3ccc(-c4cccnc4)cc23)cc1,?,.,18.4µM*,.,.,-28.9%
CCN1CCN(c2ccc(NC(=O)c3ccc([N+](=O)[O-])o3)cc2Cl)CC1,0.581µM*,?,0.517µM*,-106.8*,13µM*,0.0%
O=C(NCCCNc1ccnc2cc(Cl)ccc12)c1ccccc1F,?,-18.9%,?,-25.1,-2.3%,?
CCOC(=O)c1cc([N+](=O)[O-])cc([N+](=O)[O-])c1Sc1ncnc2nc[nH]c12,1.84µM*,4.61µM*,2.59µM*,-100.1*,4.61µM*,-24.8%
C(=C\c1ccccc1)/CN1CCN(C(CCc2ccccc2)c2nnnn2C2CCCCC2)CC1 (stereo unspecified),?,?,?,-21.7,?,?
Cc1ccc(C(=O)CSc2nnc(-c3ccco3)n2C)cc1,?,3.5%,16.4µM*,-14.4,-1.1%,-15.8%
Cc1[nH][nH]c(=O)c1C(c1ccccc1[N+](=O)[O-])C(C#N)C#N (stereo unspecified),?,-12.5%,-27.7%,-145.6*,-8.4%,-6.9%
COc1ccc(NS(=O)(=O)c2cccc(C(=O)N3CCN(C(=O)c4ccco4)CC3)c2)cc1,9.2µM*,-1.8%,-27.1%,41.0,-0.8%,350.6%
O=C(Nc1ccccc1)N1CCCN(c2nc3ncccc3o2)CC1,.,.,.,.,.,10.6%[176 µM]
Cc1ccc(S(=O)(=O)Oc2ccccc2-c2ccccc2)cc1,16.4µM*,?,13µM*,45.1,16.4µM*,-0.8%
COc1ccc(/C(N)=N/OC(=O)CSc2ccccc2)cc1,-2.6%,16.7%,-14.7%,-60.0*,-0.3%,-7.2%
CC(C)(C)S(=O)N1Cc2cc(C(=O)NCc3ccc(Oc4ccccc4)cc3)nc(-c3cccc(-c4cc5ccccc5o4)c3)c2[C@H]1CCO (stereo partly specified),?,18.4µM*,23.1µM*,-51.9*,18.4µM*,?
O=C(CCC[C@H]1NC[C@@H]2C[C@H]1CN(Cc1ccccc1)C2)N1CCN(C2CCCC2)CC1,.,.,.,.,.,-14.7%
CCCCCCCCN1C(=O)[C@@H](CC(=O)N2CCSCC2)C[C@@]2(C(=O)OC)C1=C[C@H](C(C)(C)C)O[C@@H]2C,.,.,.,.,.,-21.8%
N#CC1(NC(=O)Cc2c[nH]c3cc(F)ccc23)CCC1,.,.,.,.,.,2.5%
COc1ccc(N=c2nc(-c3ccc(C)cc3)n(-c3ccccc3)s2)cc1,3.98µM*,.,3.55µM*,.,.,.
